Screening data: PubChem, several laboratories
Compounds with a hit are over-represented: about 12% of the library has one in this group of screens.
Insulin prom up: MIN6 insulin promoter up-regulation; z-score at 5 µM; MIN6 insulin promoter-GFP reporter, high-content imaging; stronger effect = higher value; 190,000 tested, 0.3% active; AID 1625;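 active = z-score above 3 at 5 µM with at least 500 cells counted in the well; inconclusive = wells under 500 cells, flagged as cytotoxic or low count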
L major viab: Leishmania major promastigote growth inhibition | inhibition, % at 10 µM | 200,000 tested, 9% active | Leishmania major promastigotes, resazurin fluorescence viability | AID 1063; in the data active = inhibition above about 50%;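 also: promastigotes grown with compound for 44 hours at 28 °C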
ROMK primary: modulates human ROMK potassium channel activity | 130,000 tested, 2% active | Tet-inducible ROMK, thallium flux fluorescence; actives lie on both sides | B-score at 10 µM;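 active = signal ratio slope over the read window, or its plate-corrected B-score, at least 3 SD from the plate mean, either direction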;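 also: B-score of the F/F0 ratio slope over 7 to 12 s after thallium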
Insulin prom inh: TRM-6 insulin promoter activity inhibition. inhibition, % at 2 µM. AID 1273. 130,000 tested, 0.9% active. TRM-6 cells (human fetal islet line), insulin promoter-eGFP reporter, imaging; reporter expression induced with tamoxifen;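 active = inhibition above the mean plus 3 SD, with well images judged a real hit on visual review, cut at about 60% in these data, passing the limit was not always enough; inconclusive = inhibition over the cutoff but images rejected on review; inactive = inhibition not above the cutoff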
KCC2 mod: modulators of human KCC2 chloride dependent transport | KCC2 cells, thallium flux FluoZin-2 fluorescence | B-score of Tl+ flux slope (higher = more flux/activation; lower = inhibition) at 10 µM | 190,000 tested, 2.2% active | AID 1456;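 active = thallium flux slope and its plate-corrected score both differing from the plate sample mean at a set confidence after two filtering rounds, in either direction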;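 also: slope of fluorescence scaled to starting intensity during 10 to 20 s after thallium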
Target sequence (Q9H2X9 whole entry, looked up): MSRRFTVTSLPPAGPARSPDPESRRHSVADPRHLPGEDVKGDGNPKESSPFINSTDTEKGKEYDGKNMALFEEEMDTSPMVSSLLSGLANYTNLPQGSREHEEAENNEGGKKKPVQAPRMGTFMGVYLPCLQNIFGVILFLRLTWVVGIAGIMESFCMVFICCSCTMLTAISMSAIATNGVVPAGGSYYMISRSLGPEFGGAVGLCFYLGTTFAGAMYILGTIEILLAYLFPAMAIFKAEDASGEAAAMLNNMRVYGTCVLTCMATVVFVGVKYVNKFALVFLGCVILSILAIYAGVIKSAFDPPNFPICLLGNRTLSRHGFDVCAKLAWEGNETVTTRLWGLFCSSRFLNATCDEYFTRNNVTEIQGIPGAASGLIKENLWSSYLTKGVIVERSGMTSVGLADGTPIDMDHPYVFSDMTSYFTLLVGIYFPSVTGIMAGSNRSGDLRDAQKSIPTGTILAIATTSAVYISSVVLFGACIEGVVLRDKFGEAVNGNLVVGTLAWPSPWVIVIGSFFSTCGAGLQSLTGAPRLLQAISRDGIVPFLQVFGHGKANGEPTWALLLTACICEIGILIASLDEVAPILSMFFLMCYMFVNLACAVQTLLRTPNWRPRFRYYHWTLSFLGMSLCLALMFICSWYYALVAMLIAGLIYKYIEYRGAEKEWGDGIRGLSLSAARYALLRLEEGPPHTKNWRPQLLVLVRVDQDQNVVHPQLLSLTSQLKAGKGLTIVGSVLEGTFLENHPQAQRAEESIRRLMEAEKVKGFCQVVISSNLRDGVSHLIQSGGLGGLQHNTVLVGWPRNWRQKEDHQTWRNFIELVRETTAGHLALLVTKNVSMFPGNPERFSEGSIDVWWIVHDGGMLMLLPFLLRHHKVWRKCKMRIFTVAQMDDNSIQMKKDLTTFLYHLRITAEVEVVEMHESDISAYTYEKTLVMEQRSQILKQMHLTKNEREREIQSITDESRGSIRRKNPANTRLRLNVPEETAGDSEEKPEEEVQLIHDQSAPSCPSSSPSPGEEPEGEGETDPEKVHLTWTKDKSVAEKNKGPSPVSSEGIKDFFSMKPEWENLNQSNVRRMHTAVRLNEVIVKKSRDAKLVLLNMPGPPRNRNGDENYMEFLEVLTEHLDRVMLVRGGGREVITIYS
WT yeast gro inh: growth inhibition of WT yeast, mitochondrial fusion screen; mitochondrial fusion phenotypic screen, WT strain; inhibition, % at 10 µM; 190,000 tested, 2.1% active; in the data active = inhibition above about 58%; tested in S. cerevisiae
ROMK hit retest: human ROMK channel modulation, retest confirmation; normalized thallium flux (F/F0 slope) at 10 µM; ROMK thallium flux, fluorescence ratio; stronger effect = lower value; AID 1917; 3,000 tested, 54% active; shares compounds with ROMK primary;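 active = Flux at 10 µM at least 3 SD below or above vehicle control mean in one or both replicates; inconclusive = no clear call, values can overlap the other calls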
Large screens that a line does not name were inactive (follow-up assays come after a bar, where shown).

OC(Cn1cccn1)c1ccccc1 (stereo not given)	none (no result: KCC2 mod)
O=C(NCc1cc(C(F)(F)F)cc(C(F)(F)F)c1)C1CC(c2c(Cl)cccc2Cl)=NO1 (stereo not given)	none (no result: ROMK primary)
CCOC(=O)c1cnc(-n2nc(C)cc2C)nc1NNc1nc(C)cc(C)n1	none (no result: L major viab, ROMK primary, Insulin prom inh, WT yeast gro inh)
Cc1ccc(NC(=S)N/N=C/c2c(C)nn(-c3ccccc3)c2N2CCCC2)cc1	none (no result: ROMK primary, Insulin prom inh)
COc1ccccc1C1CCN(c2cc(O)ccc2[N+](=O)[O-])CC1	none (no result: L major viab, ROMK primary, Insulin prom inh, KCC2 mod, WT yeast gro inh) | ROMK hit retest inactive
CC1(C)CC(CC(=O)O)CC(C)(C)N1	none (no result: Insulin prom inh)
O=C(CCOc1ccccc1)Nc1nnc(-c2ccc3c(c2)OCCO3)o1	none (no result: Insulin prom inh)
CN1CCN(c2ccccc2NC(=O)c2ccc(-c3cccc([N+](=O)[O-])c3)o2)CC1	ROMK primary -2.4 | ROMK hit retest 0.059
CC1CCN(S(=O)(=O)c2cn(CC(=O)N3CCN(C)CC3)c(=O)c3ccccc23)CC1	none (no result: ROMK primary)
CCSc1nnc(NC(=O)CSc2nccn2-c2cccc(C)c2)s1	none (no result: ROMK primary)
CC(=O)Nc1ccc(S(=O)(=O)NCCCN2CCN(Cc3ccccc3)CC2)cc1Cl	ROMK primary -12.7 (no result: L major viab, Insulin prom inh, WT yeast gro inh) | ROMK hit retest inactive
O=C(c1ccc(-c2cc(Cl)ccc2Cl)o1)N1CCOCC1	ROMK primary -3.5 (no result: Insulin prom up) | ROMK hit retest 0.063
S=c1[nH]c2cc(-c3ccccc3)ccc2o1	none (no result: L major viab, ROMK primary, Insulin prom inh, KCC2 mod, WT yeast gro inh) | ROMK hit retest 0.11
COCCNc1ccc([N+](=O)[O-])cc1C(=O)Nc1cccc(C)n1	ROMK primary -5.1 (no result: Insulin prom inh) | ROMK hit retest 0.029
CC1(C)c2ccccc2N2CCC(=O)NC21/C=C/c1ccco1 (stereo not given)	none (no result: Insulin prom inh)
COC(=O)c1[nH]c2ccc(F)cc2c1NS(=O)(=O)c1ccc(OC)cc1	none | ROMK hit retest inactive
O=CNC(Cc1ccccc1)C(=O)O (stereo not given)	ROMK primary 2.2 | ROMK hit retest inactive
O=C(NCc1ccccn1)C1CCN(C(=O)c2cc3sccc3n2Cc2ccc(F)cc2)CC1	none (no result: Insulin prom up)
Cc1cc(C)n2nc(/C(C#N)=C/c3ccccn3)c(C#N)c2n1	L major viab 97, ROMK primary -2.4 | ROMK hit retest 0.044
O=C1Nc2ccccc2/C1=C/c1cnc(-c2ccccc2)[nH]1	none (no result: L major viab, ROMK primary, Insulin prom inh, WT yeast gro inh) | ROMK hit retest 0.0478
COc1ccc(NCC(=O)N/N=C2\CCCC(C)C2)cc1 (stereo not given)	ROMK primary 2.09 | ROMK hit retest inactive
COc1ccc(NC(=O)N2CCN(S(C)(=O)=O)CC2)cc1OC	none (no result: ROMK primary, Insulin prom inh)
CCOC(=O)/C(=C/c1c[nH]c2ccccc12)NC(C)=O	none (no result: Insulin prom up, ROMK primary, KCC2 mod)
COc1cc2c(cc1OC)-c1cc(NC3CCCCCC3)nc(=O)n1CC2	none
CCOc1c(Cl)cc(C(=O)Nc2ccccc2C(=O)O)cc1Cl	ROMK primary -3.62 | ROMK hit retest 0.0544
CCCc1ccc(O)c(N=Cc2cc(Br)cc(OCC)c2O)c1	none | ROMK hit retest inactive
O=S(=O)(Nc1nc2c(s1)CCCC2)c1ccc(Br)cc1	ROMK primary -3.15 (no result: Insulin prom up) | ROMK hit retest inactive
CCOC(=O)N1CCC(n2c(SCC(=O)NCCC3=CCCCC3)nc3ccccc3c2=O)CC1	L major viab 70.3, ROMK primary -6.99 (no result: Insulin prom inh) | ROMK hit retest inconclusive
Cc1nn(C)cc1CN(C)C(=O)CC12CC3CC(CC(C3)C1)C2	none (no result: ROMK primary)
CC(C)OC(=O)Cn1cc(C#N)c2ccccc21	ROMK primary -8.82 (no result: Insulin prom inh) | ROMK hit retest inactive
CCOC(=O)C1=C(C)OC(N)=C(C#N)C1c1c(C)nn(-c2ccccc2)c1Cl (stereo not given)	none
COc1cccc(C(=O)CSc2nnc(-c3cc(OC)cc(OC)c3)o2)c1	ROMK primary 1.09 (no result: KCC2 mod) | ROMK hit retest inconclusive
CC1CCCN(c2ccc([N+](=O)[O-])cc2C(=O)c2ccccc2)C1 (stereo not given)	none (no result: Insulin prom up) | ROMK hit retest inactive
Cc1ccc(N2C(=O)[C@@H]3C(c4cccnc4)=NO[C@@H]3C2=O)cc1	none (no result: L major viab, ROMK primary, Insulin prom inh, WT yeast gro inh) | ROMK hit retest inactive
O=C(Cn1cnc2ccccc2c1=O)Nc1nnc(SCc2ccc(Cl)cc2)s1	none (no result: L major viab, ROMK primary, Insulin prom inh, WT yeast gro inh)
O=C(CN1C(=O)NC2(CCCC2)C1=O)N1CCc2ccccc2C1	ROMK primary 2.2 (no result: Insulin prom inh) | ROMK hit retest inactive
C=CCc1ccccc1OCC(O)CN1CCN(c2ccc(C)cc2)CC1 (stereo not given)	L major viab 69, ROMK primary -2.6 (no result: Insulin prom inh) | ROMK hit retest 0.056
CC1CCc2nc(/C(C#N)=C/c3cccnc3)sc2C1 (stereo not given)	none (no result: Insulin prom inh)
COc1ccccc1-c1cc(C(=O)NCCc2ccccc2)no1	ROMK primary 3.5 (no result: Insulin prom up, KCC2 mod) | ROMK hit retest inactive
COc1nc(-c2ccccc2)ncc1S(=O)(=O)c1ccccc1	none (no result: Insulin prom inh)
CCN(CC)S(=O)(=O)c1ccc(-c2nnc(SCC(=O)Nc3nc(C)cs3)o2)cc1	none (no result: ROMK primary)
Cc1ccc(C(=O)Nc2ccc(Cc3ccncc3)cc2)cc1[N+](=O)[O-]	none (no result: Insulin prom inh)
O=C(O)/C=C\C(=O)NC1CCCCC1	none
Cc1cc(C)n2nc(SCC(=O)c3cc(C)n(-c4cc(C)on4)c3C)nc2n1	Insulin prom up inconclusive (no result: ROMK primary, Insulin prom inh, KCC2 mod) | ROMK hit retest inactive
COc1ccc(NC(=O)N(CCCN2CCOCC2)Cc2cccnc2)c(OC)c1	none (no result: Insulin prom up, ROMK primary, Insulin prom inh)
CCOC(=O)c1cnn(-c2ccccc2)c1NC(=O)C(F)(F)C(F)(F)C(F)(F)F	none
Cc1cc(C(=O)COC(=O)Cn2c(C(F)(F)F)nc3ccccc32)c(C)n1Cc1ccco1	none (no result: ROMK primary, Insulin prom inh)
COc1cc(N2CCCC2)c(OC)cc1/C=c1/sc2nc3ccccc3n2c1=O	Insulin prom up 16.8 (no result: Insulin prom inh) | ROMK hit retest 0.0507
CN(CC(=O)Nc1ccc(C(N)=O)cc1)CC(=O)Nc1ccccc1Br	ROMK primary 6.1 (no result: L major viab, Insulin prom inh, WT yeast gro inh) | ROMK hit retest inactive
CC(O)C1C(=O)OC2(C)CC(C)(C)NC(=S)N12 (stereo not given)	none
CCOC(=O)C1(CCOc2ccccc2)CCN(Cc2cccn2-c2cccnc2)CC1	none (no result: Insulin prom inh)
Cc1ccc(-c2csc(/C(C#N)=C(\O)CCl)n2)cc1	ROMK primary -3.32 | ROMK hit retest inconclusive
COc1ccc(CN(C)CC(=O)NC(C)c2ccccc2)c(OC)c1 (stereo not given)	none (no result: Insulin prom inh)
Cc1ccc(C2CC(C(F)(F)F)n3nc(C(=O)NCCN4CCOCC4)cc3N2)cc1 (stereo not given)	none
CC1=NOC(=O)/C1=C/c1ccc(N(C)C)cc1	none (no result: ROMK primary) | ROMK hit retest inconclusive
O=C(NCCc1ccccn1)C(F)(F)C(F)(F)C(F)(F)C(F)(F)C(F)(F)C(F)F	none (no result: Insulin prom inh)
Cc1ccc(S(=O)(=O)Nc2ccccc2C(=O)NCc2cccnc2)cc1	ROMK primary 2.8 (no result: Insulin prom inh) | ROMK hit retest inactive
O=S(=O)(Nc1nc2c(s1)CCCC2)c1ccc(F)cc1	none
CC(C)(C)C(=O)C(Cl)C(=O)Nc1ccccc1 (stereo not given)	none (no result: L major viab, ROMK primary, Insulin prom inh, WT yeast gro inh)
COc1cc(C(=O)N/N=C/c2cc([N+](=O)[O-])cs2)cc(OC)c1OC	ROMK primary 4.1 | ROMK hit retest inactive
CCOC(=O)C1=C(C)OC(N)=C(C#N)C1c1ccc(C)s1 (stereo not given)	ROMK primary 3.2 | ROMK hit retest 0.064
Cn1nc(-c2ccccn2)nc2c(=O)n(C)c(=O)nc1-2	Insulin prom up inconclusive (no result: L major viab, ROMK primary, Insulin prom inh, WT yeast gro inh)
